Data on 4 molecules can be found in PubChem BioAssay.

Values joined by “and” are separate entries in the source; they are usually repeats but may differ in a detail not shown here. Equal values may be shown once. Active and inactive are the calls of the source. Cut-off read from the data, not from the text of the source: active = inhibition above about 80%; inactive = the rest.

The nature of the first assay: growth inhibition, single agents and combos, ICB984, cell-based, cisplatin or BGB combos, synergistic combos for chromothripsis tumors (AID 1671451).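 Note: cells exposed for 96 hours before readout; 0% = vehicle DMSO and 100% = killing by high DMSO.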 Particulars: ICB984 medulloblastoma cells, drug combinations, cisplatin combo, at 0.5 µM, stronger effect = higher value.
For `CCCCCCNC(=O)n1cc(F)c(=O)[nH]c1=O`, the inhibition was -50% and -4.83%.

`CCn1cc(C(=O)O)c(=O)c2cc(F)c(N3CCN(C)CC3)cc21`: the inhibition is -53.3% and -24%.

Take `Cn1cnc([N+](=O)[O-])c1Sc1ncnc2nc[nH]c12`: the inhibition was -29.3% and -25.2%.

For the molecule `O=c1[nH]cc(F)c(=O)[nH]1`, the inhibition came to 7.66%.

Still in this assay, the particulars now being: ICB984 medulloblastoma cells, drug combinations, cisplatin combo, at 5 µM, stronger effect = higher value.
In the case of `CCCCCCNC(=O)n1cc(F)c(=O)[nH]c1=O`, the inhibition is -43.5% and -25.3%.

As to `CCn1cc(C(=O)O)c(=O)c2cc(F)c(N3CCN(C)CC3)cc21`, the inhibition was -34.1% and -14.2%.

In the case of `Cn1cnc([N+](=O)[O-])c1Sc1ncnc2nc[nH]c12`, the inhibition is -23% and 1.4%.

With `O=c1[nH]cc(F)c(=O)[nH]1`, the inhibition was -4.18%.

Staying with this assay, now noted: ICB984 medulloblastoma cells, drug combinations, measured here: 5 uM single agent, at 5 µM, stronger effect = higher value.
On to `CCCCCCNC(=O)n1cc(F)c(=O)[nH]c1=O`, for which the inhibition was -14.5% and -8.95%.

With `CCn1cc(C(=O)O)c(=O)c2cc(F)c(N3CCN(C)CC3)cc21`, the inhibition was -3.29% and -1.89%.

`Cn1cnc([N+](=O)[O-])c1Sc1ncnc2nc[nH]c12`: the inhibition was -20.7% and -15.2%.

`O=c1[nH]cc(F)c(=O)[nH]1`: the inhibition was -20.2%.

A short description of the next assay: growth inhibition, single agents and combos, LFS_MB_1R, cell-based, cisplatin or BGB combos, synergistic combos for chromothripsis tumors (AID 1671452).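 Note: cells exposed for 96 hours before readout.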 Particulars: LFS_MB_1R medulloblastoma cells, at 0.5 µM, stronger effect = higher value.
As for `CCCCCCNC(=O)n1cc(F)c(=O)[nH]c1=O`, the inhibition is -10.6% (inactive) and -21.3% (inactive).

On to `CCn1cc(C(=O)O)c(=O)c2cc(F)c(N3CCN(C)CC3)cc21`, for which the inhibition is -35.2% (inactive) and -9.17% (inactive).

As for `Cn1cnc([N+](=O)[O-])c1Sc1ncnc2nc[nH]c12`, the inhibition is -1.99% (inactive) and -33.4% (inactive).

Take `O=c1[nH]cc(F)c(=O)[nH]1`: the inhibition was -23.7% (inactive).

Still in this assay, the particulars now being: LFS_MB_1R medulloblastoma cells, measured here: combination with BGB IC40, at 0.05 µM, stronger effect = higher value.
Regarding `CCCCCCNC(=O)n1cc(F)c(=O)[nH]c1=O`, the inhibition was -28.1% and 5.33%.

As to `CCn1cc(C(=O)O)c(=O)c2cc(F)c(N3CCN(C)CC3)cc21`, the inhibition was -12.2% and -6.93%.

Take `Cn1cnc([N+](=O)[O-])c1Sc1ncnc2nc[nH]c12`: the inhibition is -14.2% and -22.8%.

Take `O=c1[nH]cc(F)c(=O)[nH]1`: the inhibition is -2.27%.

The assay is the same for the next values; noted with them: LFS_MB_1R medulloblastoma cells, measured here: combination with cisplatin, at 0.5 µM, stronger effect = higher value.
With `CCCCCCNC(=O)n1cc(F)c(=O)[nH]c1=O`, the inhibition was -15.3% and -53.6%.

`CCn1cc(C(=O)O)c(=O)c2cc(F)c(N3CCN(C)CC3)cc21`: the inhibition was -66.1% and -0.499%.

Consider `Cn1cnc([N+](=O)[O-])c1Sc1ncnc2nc[nH]c12`, for which the inhibition is -2.77% and -51.2%.

`O=c1[nH]cc(F)c(=O)[nH]1`: the inhibition worked out at 11.9%.

Still in this assay, the particulars now being: LFS_MB_1R medulloblastoma cells, measured here: combination with cisplatin, at 5 µM, stronger effect = higher value.
Take `CCCCCCNC(=O)n1cc(F)c(=O)[nH]c1=O`: the inhibition was -40% and -9.49%.

For the molecule `CCn1cc(C(=O)O)c(=O)c2cc(F)c(N3CCN(C)CC3)cc21`, the inhibition was -52.8% and 11.3%.

With `Cn1cnc([N+](=O)[O-])c1Sc1ncnc2nc[nH]c12`, the inhibition is 10.1% and -28.7%.

For `O=c1[nH]cc(F)c(=O)[nH]1`, the inhibition is -15.5%.

Another assay in a line: growth inhibition, single agents and combos, HTB85, cell-based, BGB or cisplatin IC20 combos, synergistic combos for chromothripsis tumors (AID 1671453).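 Note: cells exposed for 96 hours before readout; 0% = vehicle DMSO and 100% = high DMSO killing control.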 Particulars: HTB85 osteosarcoma cells, drug combinations, at 0.5 µM, stronger effect = higher value.
For the molecule `CCCCCCNC(=O)n1cc(F)c(=O)[nH]c1=O`, the inhibition is -3.88% (inactive) and -24.5% (inactive).

In the case of `CCn1cc(C(=O)O)c(=O)c2cc(F)c(N3CCN(C)CC3)cc21`, the inhibition was -24.6% (inactive) and 0.8% (inactive).

Consider `Cn1cnc([N+](=O)[O-])c1Sc1ncnc2nc[nH]c12`, for which the inhibition is -24.4% (inactive) and -11% (inactive).

In the case of `O=c1[nH]cc(F)c(=O)[nH]1`, the inhibition is -17.6% (inactive).

The same assay, now with this note: HTB85 osteosarcoma cells, drug combinations, measured here: with BGB IC20, at 0.5 µM, stronger effect = higher value.
On to `CCCCCCNC(=O)n1cc(F)c(=O)[nH]c1=O`, for which the inhibition was -6.6% and -67.2%.

For `CCn1cc(C(=O)O)c(=O)c2cc(F)c(N3CCN(C)CC3)cc21`, the inhibition is -39.2% and 13.3%.

As for `Cn1cnc([N+](=O)[O-])c1Sc1ncnc2nc[nH]c12`, the inhibition was -62.4% and -24%.

For the molecule `O=c1[nH]cc(F)c(=O)[nH]1`, the inhibition was -36.1%.

Staying with this assay, now noted: HTB85 osteosarcoma cells, drug combinations, measured here: with BGB IC20, at 5 µM, stronger effect = higher value.
`CCCCCCNC(=O)n1cc(F)c(=O)[nH]c1=O`: the inhibition is 21% and 3.85%.

With `CCn1cc(C(=O)O)c(=O)c2cc(F)c(N3CCN(C)CC3)cc21`, the inhibition is -22.1% and 10.1%.

Regarding `Cn1cnc([N+](=O)[O-])c1Sc1ncnc2nc[nH]c12`, the inhibition was -10.9% and -18.4%.

Consider `O=c1[nH]cc(F)c(=O)[nH]1`, for which the inhibition is 17.5%.

The assay is the same for the next values; noted with them: HTB85 osteosarcoma cells, drug combinations, measured here: with cisplatin IC20, at 0.5 µM, stronger effect = higher value.
As for `CCCCCCNC(=O)n1cc(F)c(=O)[nH]c1=O`, the inhibition was -9.7% and -6.78%.

With `CCn1cc(C(=O)O)c(=O)c2cc(F)c(N3CCN(C)CC3)cc21`, the inhibition is -19.7% and -20.6%.

`Cn1cnc([N+](=O)[O-])c1Sc1ncnc2nc[nH]c12`: the inhibition is -12.7% and 1.06%.

In the case of `O=c1[nH]cc(F)c(=O)[nH]1`, the inhibition was -12.5%.

The assay is the same for the next values; noted with them: HTB85 osteosarcoma cells, drug combinations, measured here: with cisplatin IC20, at 5 µM, stronger effect = higher value.
`CCCCCCNC(=O)n1cc(F)c(=O)[nH]c1=O`: the inhibition is 9.85% and 21%.

On to `CCn1cc(C(=O)O)c(=O)c2cc(F)c(N3CCN(C)CC3)cc21`, for which the inhibition was -28.4% and -20.4%.

With `Cn1cnc([N+](=O)[O-])c1Sc1ncnc2nc[nH]c12`, the inhibition is 8.32% and 19.5%.

`O=c1[nH]cc(F)c(=O)[nH]1`: the inhibition is 22.8%.

Still in this assay, the particulars now being: HTB85 osteosarcoma cells, drug combinations, single agent, at 5 µM, stronger effect = higher value.
For the molecule `CCCCCCNC(=O)n1cc(F)c(=O)[nH]c1=O`, the inhibition is 31.6% and 31.5%.

As for `CCn1cc(C(=O)O)c(=O)c2cc(F)c(N3CCN(C)CC3)cc21`, the inhibition is -27.1% and 2.1%.

Consider `Cn1cnc([N+](=O)[O-])c1Sc1ncnc2nc[nH]c12`, for which the inhibition was 11% and -0.274%.

Take `O=c1[nH]cc(F)c(=O)[nH]1`: the inhibition was 21.8%.

A further assay can be described thus: growth inhibition, single agents and combos, CRL2098, cell-based, BGB or cisplatin IC20 combos, synergistic combos for chromothripsis tumors (AID 1671454).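 Note: cells exposed for 96 h before readout; 0% = vehicle DMSO and 100% = killing by high DMSO.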 Particulars: CRL2098 osteosarcoma cells, drug combinations, at 0.5 µM, stronger effect = higher value.
Regarding `CCCCCCNC(=O)n1cc(F)c(=O)[nH]c1=O`, the inhibition is -23.4% (inactive) and -30.5% (inactive).

For `CCn1cc(C(=O)O)c(=O)c2cc(F)c(N3CCN(C)CC3)cc21`, the inhibition is -41.2% (inactive) and 7.78% (inactive).

`Cn1cnc([N+](=O)[O-])c1Sc1ncnc2nc[nH]c12`: the inhibition is -39.2% (inactive) and -50.5% (inactive).

For `O=c1[nH]cc(F)c(=O)[nH]1`, the inhibition was -19.9% (inactive).

The same assay, now with this note: CRL2098 osteosarcoma cells, drug combinations, measured here: combination with BGB at IC20, at 0.5 µM, stronger effect = higher value.
With `CCCCCCNC(=O)n1cc(F)c(=O)[nH]c1=O`, the inhibition is -16.8% and -6.28%.

With `CCn1cc(C(=O)O)c(=O)c2cc(F)c(N3CCN(C)CC3)cc21`, the inhibition is -48.5% and 10.5%.

On to `Cn1cnc([N+](=O)[O-])c1Sc1ncnc2nc[nH]c12`, for which the inhibition is -37.7% and -16.5%.

In the case of `O=c1[nH]cc(F)c(=O)[nH]1`, the inhibition is -48.5%.
